Results taken from PubChem BioAssay AID1159580 (chemical genetic matrix, 2015).
In all, about 5,500 compounds went through this assay and about 2,000 (36%) were called active. Roughly 18% stayed inconclusive and do not appear here. Cut-off read from the data, not from the text of the source: active = normalized growth mostly below about 0.91 (no sharp cut-off); inconclusive = no clear call, values can overlap the other calls; inactive = mostly above about 0.92. Some of the results follow.

Assay: chemical genetic growth profiling, strain panel (AID 1159580);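 note: tested at 20 µM; growth read once vehicle control cultures reached saturation at 30 °C; 1 = growth at the plate median or of vehicle wells; lower values mean less growth of the strain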
Settings: growth OD

Measured: normalized growth

NC(=O)c1cc[n+](CC2=C(C(=O)O)N3C(=O)C(NC(=O)C(c4ccccc4)S(=O)(=O)[O-])C3SC2)cc1 (stereo not given)
inactive: S. cerevisiae deletion strains, locus YJR066W, strain TOR1, active compounds read low 1 | S. cerevisiae deletion strains, locus YKL009W, strain mrt4, active compounds read low 0.991 | S. cerevisiae deletion strains, locus YKL068W, active compounds read low 0.992 | S. cerevisiae deletion strains, locus YKL085W, strain MDH1 (second series), active compounds read low 0.987 | S. cerevisiae deletion strains, locus YKL085W, strain MDH1, active compounds read low 0.987 | S. cerevisiae deletion strains, locus YKL160W, strain elf1, active compounds read low 0.967 | S. cerevisiae deletion strains, locus YKL190W, strain CNB1, active compounds read low 0.996 | S. cerevisiae deletion strains, locus YKR001C, strain vps1, active compounds read low 0.993 | S. cerevisiae deletion strains, locus YKR026C, strain gcn3, active compounds read low 0.96 | S. cerevisiae deletion strains, locus YKR091W, strain srl3, active compounds read low 1.01 | S. cerevisiae deletion strains, locus YLL001W, strain dnm1, active compounds read low 0.961 | S. cerevisiae deletion strains, locus YLL026W, active compounds read low 0.999 | S. cerevisiae deletion strains, locus YLL041C, strain sdh2, active compounds read low 0.978 | S. cerevisiae deletion strains, locus YLR027C, strain aat2, active compounds read low 0.982 | S. cerevisiae deletion strains, locus YLR039C, strain RIC1, active compounds read low 0.986 | S. cerevisiae deletion strains, locus YLR058C, strain SHM2, active compounds read low 0.987 | S. cerevisiae deletion strains, locus YLR102C, strain apc9, active compounds read low 0.992 | S. cerevisiae deletion strains, locus YLR113W, strain HOG1, active compounds read low 1.09 | S. cerevisiae deletion strains, locus YLR221C, strain rsa3, active compounds read low 0.991 | S. cerevisiae deletion strains, locus YLR258W, strain gsy2, active compounds read low 1.01 | S. cerevisiae deletion strains, locus YLR262C, strain YPT6 (second series), active compounds read low 0.983 | S. cerevisiae deletion strains, locus YLR262C, strain YPT6, active compounds read low 0.945 | S. cerevisiae deletion strains, locus YLR268W, strain sec22, active compounds read low 0.981 | S. cerevisiae deletion strains, locus YLR320W, strain mms22, active compounds read low 1.01 | S. cerevisiae deletion strains, locus YLR330W, strain CHS5, active compounds read low 0.982 | S. cerevisiae deletion strains, locus YLR342W, strain FKS1 (second series), active compounds read low 0.959 | S. cerevisiae deletion strains, locus YLR342W, strain FKS1, active compounds read low 0.973 | S. cerevisiae deletion strains, locus YLR357W, strain rsc2, active compounds read low 0.965 | S. cerevisiae deletion strains, locus YLR370C, strain arc18, active compounds read low 1 | S. cerevisiae deletion strains, locus YLR371W, strain rom2, active compounds read low 0.987 | S. cerevisiae deletion strains, locus YLR384C, strain iki3, active compounds read low 0.984 | S. cerevisiae deletion strains, locus YLR418C, strain cdc73, active compounds read low 0.972 | S. cerevisiae deletion strains, locus YML016C, strain PPZ1, active compounds read low 0.982 | S. cerevisiae deletion strains, locus YML032C, strain rad52, active compounds read low 0.989 | S. cerevisiae deletion strains, locus YML120C, strain ndi1, active compounds read low 0.986 | S. cerevisiae deletion strains, locus YML124C, strain tub3, active compounds read low 0.982 | S. cerevisiae deletion strains, locus YMR058W, strain fet3, active compounds read low 0.998 | S. cerevisiae deletion strains, locus YMR078C, strain ctf18, active compounds read low 0.989 | S. cerevisiae deletion strains, locus YMR125W, strain sto1, active compounds read low 0.971 | S. cerevisiae deletion strains, locus YMR129W, active compounds read low 1.01 | S. cerevisiae deletion strains, locus YMR205C, strain PFK2, active compounds read low 1 | S. cerevisiae deletion strains, locus YMR223W, strain ubp8, active compounds read low 0.974 | S. cerevisiae deletion strains, locus YMR231W, strain pep5, active compounds read low 1 | S. cerevisiae deletion strains, locus YMR307W, strain GAS1, active compounds read low 0.883 | S. cerevisiae deletion strains, locus YNL067W, strain RPL9B, active compounds read low 1.02 | S. cerevisiae deletion strains, locus YNL071W, strain lat1, active compounds read low 1.01 | S. cerevisiae deletion strains, locus YNL153C, strain GIM3, active compounds read low 1.04 | S. cerevisiae deletion strains, locus YNL183C, strain NPR1, active compounds read low 0.999 | S. cerevisiae deletion strains, locus YNL209W, strain ssb2, active compounds read low 1.01 | S. cerevisiae deletion strains, locus YNL233W, strain BNI4, active compounds read low 1.01 | S. cerevisiae deletion strains, locus YNL248C, strain rpa49, active compounds read low 0.987 | S. cerevisiae deletion strains, locus YNL250W, strain rad50, active compounds read low 0.975 | S. cerevisiae deletion strains, locus YNL271C, strain bni1, active compounds read low 0.985 | S. cerevisiae deletion strains, locus YNL298W, strain CLA4, active compounds read low 0.988 | S. cerevisiae deletion strains, locus YNL307C, strain MCK1, active compounds read low 0.987 | S. cerevisiae deletion strains, locus YNL322C, strain KRE1 (second series), active compounds read low 0.994 | S. cerevisiae deletion strains, locus YNL322C, strain KRE1, active compounds read low 0.993 | S. cerevisiae deletion strains, locus YNR049C, strain mso1, active compounds read low 0.986 | S. cerevisiae deletion strains, locus YNR052C, strain pop2, active compounds read low 0.991 | S. cerevisiae deletion strains, locus YOL006C, strain TOP1, active compounds read low 1.02 | S. cerevisiae deletion strains, locus YOL012C, strain htz1 1.88 | S. cerevisiae deletion strains, locus YOL147C, strain pex11, active compounds read low 0.983 | S. cerevisiae deletion strains, locus YOR001W, strain rrp6, active compounds read low 0.985 | S. cerevisiae deletion strains, locus YOR061W, strain CKA2, active compounds read low 0.985 | S. cerevisiae deletion strains, locus YOR069W, strain VPS5, active compounds read low 0.987 | S. cerevisiae deletion strains, locus YOR070C, strain gyp1, active compounds read low 1.01 | S. cerevisiae deletion strains, locus YOR080W, strain dia2, active compounds read low 0.982 | S. cerevisiae deletion strains, locus YOR083W, strain WHI5, active compounds read low 0.985 | S. cerevisiae deletion strains, locus YOR106W, strain vam3, active compounds read low 0.992 | S. cerevisiae deletion strains, locus YOR136W, strain idh2, active compounds read low 0.998 | S. cerevisiae deletion strains, locus YOR144C, strain elg1, active compounds read low 0.991 | S. cerevisiae deletion strains, locus YOR184W, strain ser1, active compounds read low 0.98 | S. cerevisiae deletion strains, locus YOR231W, strain MKK1, active compounds read low 1.09 | S. cerevisiae deletion strains, locus YOR265W, strain rbl2, active compounds read low 1 | S. cerevisiae deletion strains, locus YOR270C, strain vph1, active compounds read low 0.93 | S. cerevisiae deletion strains, locus YOR290C, strain snf2, active compounds read low 0.998 | S. cerevisiae deletion strains, locus YOR316C, strain cot1, active compounds read low 0.994 | S. cerevisiae deletion strains, locus YPL051W, strain arl3, active compounds read low 0.987 | S. cerevisiae deletion strains, locus YPL055C, strain LGE1, active compounds read low 1.06 | S. cerevisiae deletion strains, locus YPL078C, strain atp4, active compounds read low 0.962 | S. cerevisiae deletion strains, locus YPL106C, strain sse1, active compounds read low 1.02 | S. cerevisiae deletion strains, locus YPL240C, strain hsp82, active compounds read low 0.987 | S. cerevisiae deletion strains, locus YPL241C, strain CIN2, active compounds read low 0.991 | S. cerevisiae deletion strains, locus YPL256C, strain CLN2, active compounds read low 1.07 | S. cerevisiae deletion strains, locus YPR119W, strain clb2, active compounds read low 0.995 | S. cerevisiae deletion strains, locus YPR141C, strain kar3, active compounds read low 0.98 | S. cerevisiae deletion strains, locus YPR163C, strain tif3, active compounds read low 0.987 | S. cerevisiae deletion strains, locus YPR167C, strain met16, active compounds read low 0.981 | S. cerevisiae deletion strains, strain wtn01, active compounds read low 0.981 | S. cerevisiae strains, strain wild type, active compounds read low 0.995
